D2 PAM-1: potentiates the human D2 dopamine receptor allosterically; P14416; DiscoveRx D2 beta-arrestin cells, luminescence, 90 min; 100% = 57 uM dopamine signal; potentiation, % (no concentration beside the values); hit rate 0.23% among 360,000; AID 624464; in the data active means potentiation above about 50%; inconclusive means mostly about 30% to 49%
Target sequence (P14416 whole entry, looked up): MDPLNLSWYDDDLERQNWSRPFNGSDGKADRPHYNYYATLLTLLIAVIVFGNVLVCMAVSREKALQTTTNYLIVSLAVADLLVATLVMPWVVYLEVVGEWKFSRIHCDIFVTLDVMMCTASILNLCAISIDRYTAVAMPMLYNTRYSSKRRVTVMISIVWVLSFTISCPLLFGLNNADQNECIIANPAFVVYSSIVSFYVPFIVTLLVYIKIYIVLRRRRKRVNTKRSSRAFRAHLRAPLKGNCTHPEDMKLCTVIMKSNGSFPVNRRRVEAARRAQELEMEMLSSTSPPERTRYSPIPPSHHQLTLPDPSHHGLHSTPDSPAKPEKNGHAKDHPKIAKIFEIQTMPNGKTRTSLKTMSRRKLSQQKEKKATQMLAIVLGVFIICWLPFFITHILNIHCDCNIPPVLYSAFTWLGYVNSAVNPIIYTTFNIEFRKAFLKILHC
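PathHunter D2 cells, attached overnight at 37 deg C, received compound in DMSO plus dopamine at EC20 (50 nM final) for 90 min at 37 deg C. Beta-arrestin recruitment was read as luminescence after 1 h with detection reagent at ambient temperature.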
D2 ag-1: agonists of human D2 dopamine receptor (beta-arrestin) | P14416 | DiscoveRx PathHunter D2 beta-arrestin, luminescence, 90 min; 100% = 57 uM dopamine signal | activation, % (concentration not given with the values) | hit rate 0.084% among 360,000 | AID 624465; in the data active means activation above about 40%; inconclusive means between about 15% and that limit
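DiscoveRx PathHunter D2 beta-arrestin cells (2,100/well) attached overnight, then compound-stimulated 90 min at 37 C in HBSS/10 mM HEPES/0.1% Tween-20 buffer; beta-galactosidase complementation read by luminescence after 1 h at ambient temperature. Dopamine 57 uM final (EC100) as control.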
D2 PAM-2: positively modulates the human D2 dopamine receptor allosterically; HEK293 T-REx D2, calcium flux, EC20 dopamine potentiation; potentiation, % at 10 µM; hit rate 0.34% among 340,000; AID 485347;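 active means potentiation over 3 SD above the plate norm, cut at about 30% in these data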; further: 0% is about no effect
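Primary screen. Calcium kinetics in induced HEK293 T-REx D2 cells: compound pre-addition 180 s, EC20 dopamine, 180 s more.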
D2 ag-2: D2 dopamine receptor (human) agonism; P14416; HEK293 T-REx D2 cells, calcium flux agonist mode; activation, % at 2 µM; hit rate 0.53% among 340,000;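 active means activation over 3 SD above normal in the single-dose calcium agonist read, cut at about 30% in these data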; further: 0% is about no effect
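Tetracycline-induced HEK293 Trex cells with D2 receptor force-coupled to calcium signaling, plated overnight at 30 C and loaded with no-wash calcium dye. Calcium flux read kinetically for 180 s after compound addition; responses flag agonists.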
D2 antag: antagonists of human D2 dopamine receptor | P14416 | HEK293 TREx D2 cells, calcium flux, dopamine EC80 | inhibition, % at 10 µM | hit rate 2% among 340,000 | AID 485344; in the data active means inhibition above about 30%; inactive means below that, where a call was filed; further: 0% is about no effect
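HEK293 T-REx D2 cells, tet-induced, calcium dye no-wash. Cpd pintool add, 180 s kinetic, then EC80 DA, 180 s kinetic. Ca flux read.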
B2AR arrestin: agonists driving beta-arrestin recruitment to human beta2-adrenergic receptor. beta-arrestin recruitment to beta2AR, cell-based reporter. Potency, µM (top dose mostly 46.1 µM), without a hit: top-dose activation, most hits filed as activators. AID 492947. P07550. hit rate 0.02% among 330,000; active means well fitted activation curve with a large enough effect; inconclusive means small, poorly fitted or top-dose-only effect;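 further: potency means the concentration at half of the fitted maximal effect; 0% = DMSO controls and full agonism = EC100 isoproterenol or metaproterenol; nearly all actives have a fitted effect of over 65% in size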
* marks the source's active call; other numbers are inactive results; ? = inconclusive; . = no result given; ! = a repeat was not active. Only some compounds are listed: those with a hit (about 2.4% of all), similar ones and a draw of the others.

SMILES	D2 PAM-1	D2 ag-1	D2 PAM-2	D2 ag-2	D2 antag	B2AR arrestin
COCCc1ccc(OCC(O)CNC(C)C)cc1 (centres undefined)	0	-2	-4	1	34*!	.
CCC(=O)N/N=C/c1ccc(OS(=O)(=O)c2ccccc2)cc1	-2	3	1	-1	-30	0%
O=C(Nc1ccc(C(F)(F)F)cc1)c1cc(S(=O)(=O)N2CCCc3ccccc32)ccc1F	.	.	10	1	.	.
NC(CSC(c1ccccc1)(c1ccccc1)c1ccccc1)C(=O)O (centres undefined)	5	0	.	.	.	.
Nc1ccccc1SCc1ccccc1	-11	-7	-5	0	31*	0%
CC(=O)Nc1ccc(OC(=O)c2ccc(Br)c([N+](=O)[O-])c2)cc1	-8	-2	0	0	30*	0%
CN(CCOc1ccc(Cl)cc1)CC(O)c1ccccc1 (centres undefined)	-17	-2	3	-1	-17	0%
c1csc(-c2nn3c(Cn4cnc5ccccc54)nnc3s2)c1	6	1	2	0	-6	0%
COc1ccc2ccccc2c1CN1CCN(C(=O)c2ccccc2)CC1	-12	-2	-15	2	-16	0%
Cc1coc2c(C)c3oc(=O)c(CCC(=O)N4CCC(C(=O)NCCCC(=O)O)(c5ccccc5)CC4)c(C)c3cc12	-7	1	41*	0	-3	0%
COc1ccc(CCNC(=O)CSc2nc3[nH]ncc3c(=O)n2-c2ccccc2OC)cc1OC	7	-1	9	3	37*	-1%
N#C/C(=C/c1ccncc1)c1nc2ccccc2s1	-7	8	-2	30*	4	3%
O=C(NCc1cccnc1)c1nn2cccnc2c1Cl	-12	-3	-2	0	16	-1%
CN(C)c1ccc(N/C=C/C(=O)C(C)(C)C)cc1	66*	9	-6	0	-7	0%
CN1C(=O)C(C)(C)c2cc(S(=O)(=O)N3CCCC(C(=O)NCc4ccccc4Cl)C3)ccc21 (centres undefined)	-4	-7	-4	0	-15	0%
O=C(CNC(=O)c1ccccc1)N/N=C/c1cn[nH]c1-c1ccccc1	-6	1	-2	9	9	-1%
CCCCn1c(=O)c(C(=O)OCC)c(O)c2ccccc21	12	0	8	1	38*	0%
CCCn1nc2cc(C(=O)NCC34CC5CC(CC(C5)C3)C4)ccc2c1OCC	-11	0	5	0	0	-1%
CS(=O)(=O)N(Cc1ccccc1)c1ccc(C(=O)NCC2CCCO2)cc1 (centres undefined)	-5	-3	5	-1	33*	0%
COc1ccc(CCN2C(=O)c3[nH]nc(-c4ccccc4O)c3C2c2cccc(Cl)c2)cc1 (centres undefined)	91*	12	-4	-1	-12	0%
CCN1C(=O)C(CC(=O)Nc2ccc(OC)cc2)N(CCCN2CCN(c3ccc(F)cc3)CC2)C1=S (centres undefined)	7	14	.	-1	57*	0%
CCN1C(=O)c2ccccc2S(=O)c2ccc(C(=O)N3CCN(c4ccccc4)CC3)cc21 (centres undefined)	.	.	-8	6	.	.
Cc1cc(N2CCN(C/C=C/c3ccccc3)CC2)n2ncnc2n1	0	3	13	-2	-38	-1%
CC(C)CCNC(=O)COC(=O)c1ccc(Br)o1	-28	-1	5	-1	-3	0%
CNCCOc1ccccc1-c1ccccc1	-33	3	-22	1	45*	0%
SMILES	D2 PAM-1	D2 ag-1	D2 PAM-2	D2 ag-2	D2 antag	B2AR arrestin
Cc1cnc(C(=O)OCC(=O)NC(C)CCc2ccccc2)cn1 (centres undefined)	-1	3	15	0	34*	0%
O=C(Nc1cccc(S(=O)(=O)C(F)F)c1)c1ccc(S(=O)(=O)N2CCOCC2)cc1	-17	-1	-7	-1	28	0%
COc1ccc(OCC(O)CN2CCN(c3ccc(OC)cc3)CC2)cc1 (centres undefined)	-39	-5	8	2	-6	0%
Cc1ccc([N+](=O)[O-])c(NC(=O)COC(=O)C2CC3CCCC(C2)C3=O)c1C (centres undefined)	-11	-1	-4	0	36*	-1%
O=C(c1cc2ccccc2oc1=O)N1CCN(Cc2ccc3c(c2)OCO3)CC1	-19	0	-8	0	1	0%
Cc1ccc(CSCC(=O)N2CCCC2)cc1	-2	-5	5	1	33*	0%
C=CCc1cccc(/C=N/NC(=O)C[n+]2ccccc2)c1O	-12	10	-20	0	53*	0%
Cc1ccc(C)c(NS(=O)(=O)c2ccc(OCC(=O)N3CCCC3)cc2)c1	-2	0	-5	0	8	0%
COc1ccc(N(CC(=O)Nc2ccc(F)cc2)S(=O)(=O)c2ccccc2[N+](=O)[O-])c(OC)c1	0	-3	-7	0	1	0%
O=C(NCCc1ccc(Cl)cc1)C1CCN(c2ncccn2)CC1	-26	-2	10	-2	61*	0%
Brc1cccc(OCCCCN2CCCCC2)c1	-13	-1	-37	1	88*	0%
N#Cc1ccc(Sc2ccccn2)c([N+](=O)[O-])c1	3	4	11	0	38*	1%
Cc1ccc(CNC(=O)Nc2cccc(C)c2)cc1	-12	-1	-9	-1	-10	0%
Fc1ccc(N2CCN(c3ncnc4nc[nH]c34)CC2)cc1	5	6	3	0	1	0%
O=C(NC(=S)NNC(=O)c1ccc(Cl)cc1Cl)c1cccnc1	-28	2	1	1	-1	0%
COc1ccc(/C=N/NC(=O)c2nnn(-c3nonc3N)c2-c2cccs2)cc1OC	5	5	4	0	2	0%
CCOC(=O)CNC(=O)c1cn(CC(C)C)c(=O)c2cc(OC)c(OC)cc12	-10	0	-3	0	31*	0%
Cc1cc(O)ccc1N/C=C1\CCCC1=O	64*	12	24	-1	20	0%
O=C(Cc1ccccc1)Nc1ccc(NC(=O)Cc2ccccc2)c(Cl)c1	-2	-5	7	2	-3	-1%
Cc1cc(NC(=O)CSc2nc(-c3ccco3)cc(C(F)(F)F)n2)no1	-18	-4	-2	2	36*	0%
Cc1cccc(CSc2cn(CC(=O)N3CCOCC3)c3ccccc23)c1	-7	-1	0	0	35*	0%
CCOC(=O)C1CCCN(CC(O)COC(c2ccccc2)c2ccccc2)C1 (centres undefined)	-12	-2	.	-3	33*	-1%

Screening data as filed in PubChem BioAssay.
